Out of some 310,000 compounds screened, about 2,200 (0.71%) showed an effect of 50% or more. The effect is printed as a negative number. For the sample, strong results were picked, then their nearest neighbours and some compounds at random.
Each compound was assayed against human ether-à-go-go-related gene (hERG) potassium channel (human, UniProt Q12809) (assay: primary screen, population patch clamp on CHO cells stably expressing hERG; higher = less effect of the substance).
Chain of human ether-à-go-go-related gene (hERG) potassium channel (Q12809 whole entry, looked up): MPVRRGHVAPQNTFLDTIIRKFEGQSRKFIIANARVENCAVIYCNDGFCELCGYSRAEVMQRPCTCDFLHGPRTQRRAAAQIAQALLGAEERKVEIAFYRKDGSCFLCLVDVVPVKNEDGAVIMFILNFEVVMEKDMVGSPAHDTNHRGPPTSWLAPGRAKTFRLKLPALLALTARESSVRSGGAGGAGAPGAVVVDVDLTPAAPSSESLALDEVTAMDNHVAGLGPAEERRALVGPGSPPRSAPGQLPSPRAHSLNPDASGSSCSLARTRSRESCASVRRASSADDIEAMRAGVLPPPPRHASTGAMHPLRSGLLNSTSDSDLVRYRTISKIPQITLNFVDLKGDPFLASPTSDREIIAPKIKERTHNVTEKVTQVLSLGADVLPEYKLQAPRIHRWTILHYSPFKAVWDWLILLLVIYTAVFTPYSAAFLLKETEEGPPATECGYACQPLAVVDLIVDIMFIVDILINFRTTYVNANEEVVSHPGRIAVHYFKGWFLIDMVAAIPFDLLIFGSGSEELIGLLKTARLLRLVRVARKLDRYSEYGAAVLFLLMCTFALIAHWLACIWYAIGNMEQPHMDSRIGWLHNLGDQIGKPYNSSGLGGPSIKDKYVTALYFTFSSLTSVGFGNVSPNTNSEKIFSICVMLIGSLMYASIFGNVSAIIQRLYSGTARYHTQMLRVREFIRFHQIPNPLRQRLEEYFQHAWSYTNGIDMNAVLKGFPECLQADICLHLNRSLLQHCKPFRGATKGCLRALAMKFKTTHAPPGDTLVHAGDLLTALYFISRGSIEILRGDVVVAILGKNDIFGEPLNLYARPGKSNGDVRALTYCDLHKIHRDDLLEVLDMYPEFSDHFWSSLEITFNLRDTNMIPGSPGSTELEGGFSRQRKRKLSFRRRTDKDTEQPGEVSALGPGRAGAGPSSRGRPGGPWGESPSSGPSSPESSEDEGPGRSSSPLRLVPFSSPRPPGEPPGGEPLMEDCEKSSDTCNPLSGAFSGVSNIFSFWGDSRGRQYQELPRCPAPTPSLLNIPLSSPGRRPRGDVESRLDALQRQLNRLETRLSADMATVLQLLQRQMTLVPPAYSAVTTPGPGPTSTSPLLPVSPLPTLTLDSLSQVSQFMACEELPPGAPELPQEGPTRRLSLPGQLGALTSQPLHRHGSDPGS
Description: Briefly, Chinese hamster ovary (CHO) cells stably expressing the hERG channel were dislodged from tissue culture flasks and dispensed into PPC plates. […] During the recording, background leak currents were estimated by a 100 ms step to -80 mV from an initial holding potential of -70 mV and subtracted from the subsequent current measurement. The campaign was conducted in two phases using slight differences in recording protocol. In the first phase, the initial voltage pulse used a 100 ms step to -30 mV from a holding potential of -70 mV, a 2 s conditioning step to +25 mV, and a 2 s test step to -30 mV. During the second phase of the screen, the potential during the conditioning step was raised to +45 mV. In both phases of the campaign, a secondary voltage pulse was applied using the same parameters as the second phase initial pulse. The initial and secondary pulses were applied in the absence of compound, and upon application of 1 μM and 10 μM test concentrations. Small molecule effects on hERG current density were quantified by […].
For `O=C(c1cc(Br)ccc1Cl)N1CCN(c2ccc(N3CCOCC3)nn2)CC1`, the “hERG current change (%, negative = inhibition) at 1uM” value was 5.71%. For `COc1ccc(CN2CCC(C(=O)c3cccc(Cl)c3)CC2)cc1`, the “hERG current change (%, negative = inhibition) at 1uM” value was -66.8%. With `COc1cccc(-c2noc(CCC(=O)NC3CCCCC3)n2)c1` the “hERG current change (%, negative = inhibition) at 1uM” value was 0.894%. For `CCN1CCN(C(CNS(=O)(=O)c2ccc(Cl)cc2)c2cccnc2)CC1` (stereo not shown), the “hERG current change (%, negative = inhibition) at 1uM” value was -10.6%. In the case of `O=C(N/N=C/c1c(O)ccc2ccccc12)c1cccc(C(F)(F)F)c1`, the “hERG current change (%, negative = inhibition) at 1uM” value is reported as 13.9%. With `CCOC(=O)C(Cc1c(F)cccc1F)(NC(C)=O)C(=O)OCC` the “hERG current change (%, negative = inhibition) at 1uM” value was 8.71%. With `CCOc1ccccc1CN1CCN(Cc2[nH]c3ccccc3c2C)CC1CCO` (stereo not shown) the “hERG current change (%, negative = inhibition) at 1uM” value was -13%. In the case of `O=C(CCNS(=O)(=O)c1cccc2nsnc12)Nc1ccc2c(c1)OCCO2`, the “hERG current change (%, negative = inhibition) at 1uM” value is reported as 12%. With `O=C(c1ccc(OC2CCN(C/C=C/c3ccc(F)cc3)CC2)cc1)N1CCCC1` the “hERG current change (%, negative = inhibition) at 1uM” value was -74.9%. For `CCOC(=O)C1CCCN(c2c(N3CCN(C)CC3)c(=O)c2=O)C1` (stereo not shown), the “hERG current change (%, negative = inhibition) at 1uM” value was 10.2%. For `COc1ccc(CN2CCN(c3ccccc3F)CC2)cc1O`, the “hERG current change (%, negative = inhibition) at 1uM” value was -51.2%. For `CCOC(=O)C1=C(C)OC(N)=C(C#N)C1c1ccc(C)o1` (stereo not shown), the “hERG current change (%, negative = inhibition) at 1uM” value was 7.95%. `Cc1cccc(OCC(=O)Nc2ccc(C(=O)NCC(C)C)cc2)c1` was tested, and the “hERG current change (%, negative = inhibition) at 1uM” value was 4.42%. In the case of `Cl.OC(COC(c1ccc(Cl)cc1)c1ccc(Cl)cc1)CN1CCN(c2ccccn2)CC1` (stereo not shown), the “hERG current change (%, negative = inhibition) at 1uM” value is reported as -79.7%. In the case of `COc1ccc(S(=O)(=O)N2CCN(C/C=C/c3ccccc3)CC2)cc1NC(C)=O`, the “hERG current change (%, negative = inhibition) at 1uM” value is reported as -54.2%. In the case of `CCCCCn1c(SCCN2CCOCC2)nc2c1c(=O)[nH]c(=O)n2C`, the “hERG current change (%, negative = inhibition) at 1uM” value is reported as -40.7%. For `Cc1ccc2nc(C)cc(N/N=C/c3ccc(F)cc3)c2c1`, the “hERG current change (%, negative = inhibition) at 1uM” value was 0.285%. With `COc1ccc(CN2CCC(n3nccc3NC(=O)C3CCCC3)CC2)cc1` the “hERG current change (%, negative = inhibition) at 1uM” value was -47.4%. With `O=C(CCS(=O)(=O)c1ccc2c(c1)NC(=O)CO2)NCCc1ccccc1` the “hERG current change (%, negative = inhibition) at 1uM” value was 9.02%. In the case of `Cc1ccc(NC(=O)COc2ccc3oc4c(c3c2)CCCC4)nc1`, the “hERG current change (%, negative = inhibition) at 1uM” value is reported as 2.88%. For `N#Cc1c2c(c(Nc3ccccc3)n3c1nc1ccccc13)CCC2`, the “hERG current change (%, negative = inhibition) at 1uM” value was 10.4%. In the case of `O=[N+]([O-])c1ccc(N2CCOCC2)c2cccnc12`, the “hERG current change (%, negative = inhibition) at 1uM” value is reported as -7.04%. For `c1cnc2ccc(C(c3nnnn3C3CCCCC3)N3CCN4CCCC4C3)cc2c1` (stereo not shown), the “hERG current change (%, negative = inhibition) at 1uM” value was -96.9%. `Cn1c(=O)c2c(ncn2CC(=O)N2CCN(c3ccccc3)CC2)n(C)c1=O` was tested, and the “hERG current change (%, negative = inhibition) at 1uM” value was 8.13%. `CCOc1ccc(NS(=O)(=O)c2ccc3c(c2)N(C(C)=O)CCO3)cc1` was tested, and the “hERG current change (%, negative = inhibition) at 1uM” value was 17%. In the case of `CC[C@@]12C(=O)N(c3cccc(Br)c3)C(=O)N1[C@H](c1ccc(Cl)cc1)[C@@H]1C(=O)N(C3CCCCC3)C(=O)[C@@H]12`, the “hERG current change (%, negative = inhibition) at 1uM” value is reported as 6.83%. In the case of `COc1ccc(-c2cc(C)no2)cc1S(=O)(=O)Nc1cccc(C)c1`, the “hERG current change (%, negative = inhibition) at 1uM” value is reported as 15.5%. In the case of `CC(=O)N1CCC(C(=O)NC2CC(C)(C)Cc3c2cnn3-c2ccc(F)cc2)CC1` (stereo not shown), the “hERG current change (%, negative = inhibition) at 1uM” value is reported as -11.3%. For `COc1ccccc1N1CCN(S(=O)(=O)c2ccc(-c3cnc(C4CC4)o3)cc2)CC1`, the “hERG current change (%, negative = inhibition) at 1uM” value was 14%. For `C=CCn1c(SCC(=O)N2CCCC2)nc2c([nH]c3ccccc32)c1=O`, the “hERG current change (%, negative = inhibition) at 1uM” value was 5.21%. For `Cc1ccc(N2C(=O)C3CC(c4ccccc4)=C4C5C=CC(C6C(=O)N(c7ccc(C)cc7)C(=O)C56)C4C3C2=O)cc1` (stereo not shown), the “hERG current change (%, negative = inhibition) at 1uM” value was -74.5%. `Cc1cc(CN(C)C(=O)c2ccc(OC3CCN(CCc4ccccc4)CC3)cc2)on1` was tested, and the “hERG current change (%, negative = inhibition) at 1uM” value was -77.5%. With `Cc1ccc(S(=O)(=O)c2cc3c(=O)n4ccccc4nc3n(Cc3ccco3)c2=N)cc1C` the “hERG current change (%, negative = inhibition) at 1uM” value was -6.2%. With `CCC(C)(C)NC(=O)C(c1ccc(OC)cc1)N(Cc1ccco1)C(=O)CCC(=O)Nc1cc(C)on1` (stereo not shown) the “hERG current change (%, negative = inhibition) at 1uM” value was 4.86%. For `CN(C)c1ccc(C2CC(=O)C=C(Nc3ccccc3N)C2)cc1` (stereo not shown), the “hERG current change (%, negative = inhibition) at 1uM” value was 13.8%. `CCOc1cc(C2c3c(n[nH]c3C)C(=O)N2c2ccc(Br)cc2)ccc1O` (stereo not shown) was tested, and the “hERG current change (%, negative = inhibition) at 1uM” value was 10.8%. `CCC(=O)c1ccc(N2CCN(C(=O)COc3ccccc3F)CC2)c(F)c1` was tested, and the “hERG current change (%, negative = inhibition) at 1uM” value was -19.1%. For `Cc1ccc2nc(N/N=C/c3ccco3)cc(C)c2c1`, the “hERG current change (%, negative = inhibition) at 1uM” value was -62.9%. In the case of `COc1ccc(-n2c(-c3ccc(Cl)cc3)c[n+]3c2CCCCC3)cc1.[Br-]`, the “hERG current change (%, negative = inhibition) at 1uM” value is reported as 8.19%. In the case of `Cc1ccc(-c2nnc3n2N=C(c2ccc(Br)cc2)CS3)cc1`, the “hERG current change (%, negative = inhibition) at 1uM” value is reported as 4.56%. For `COc1ccc(S(=O)(=O)NCC2CCCN(C(=O)c3cccnc3C)C2)cc1` (stereo not shown), the “hERG current change (%, negative = inhibition) at 1uM” value was 14%. With `COc1ccc(C(CCNCc2ccc(N(C)C)cc2)C(C)C)cc1` (stereo not shown) the “hERG current change (%, negative = inhibition) at 1uM” value was 2.49%. For `C=CCn1c(SCC(=O)N2CCCC2=O)nc2sc(CC)cc2c1=O`, the “hERG current change (%, negative = inhibition) at 1uM” value was -20%. `CC(C)OCCCn1c(=N)c(C(N)=S)cc2c(=O)n3ccccc3nc21` was tested, and the “hERG current change (%, negative = inhibition) at 1uM” value was -74.5%. In the case of `O=C1NC2(CCCCC2)C(=O)N1Cc1cc(=O)n2ccsc2n1`, the “hERG current change (%, negative = inhibition) at 1uM” value is reported as 6.06%. For `CCOC(=O)C1CCCN(CC(=O)Nc2c(C(=O)OC)[nH]c3ccc(Br)cc23)C1` (stereo not shown), the “hERG current change (%, negative = inhibition) at 1uM” value was -3.53%.
